# Measured values published in PubChem BioAssay.
# The source made the active and inactive calls.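 Rule for the calls, unless noted: active = fluorescence slope higher than the sample average by over 3 SD (cut at about -0.22 in these data, passing the limit was not always enough); inactive = the rest.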
# Legend:
# [1] = inhibitors of TNFa-induced NFkB p65 translocation, primary screen, imaging, HUVEC, MLSMR starter and 10KST1 sets (AID 438;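 active = inhibition above 20% together with a positive visual image hit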;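 note: compound added about 3h40 before a 20 min TNFalpha stimulation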;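 for inhibition: signal is the nuclear over cytoplasmic p65 intensity ratio per well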); settings: HUVEC TNFa-induced p65 nuclear translocation; cell count: measured here: nuclei count (cytotoxicity indicator), at 2.08 µM; inhibition: at 2 µM, stronger effect = higher value, 0% TNFa-plus-vehicle, 100% no-TNFa wells
# [2] = inhibitors of mutant huntingtin aggregation, primary screen, imaging, exon1htt(103Q)mCFP cells, high-content imaging (AID 483;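 active = visual image review flags a hit and inhibition of aggregation exceeds 20%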;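 note: compound exposure lasted 3 days before fixation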;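 for nuclei count: percent of the per-plate median nuclei count of sample wells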); settings: exon1htt(103Q)mCFP cell line, aggregate imaging, at 2 µM; inhibition of aggregation: stronger effect = higher value; nuclei count: measured here: cell count, toxicity
# [3] = inhibitors of E-selectin induction by TNFa, primary screen, imaging, HUVEC, immunofluorescence, MLSMR starter and 10KST1 sets (AID 487;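 active = visually confirmed hit in the image check and inhibition above 20%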;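 for inhibition: signal is fraction of cell area covered by stained E-selectin grains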;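 for nuclei count: 100% = median nuclei count of all wells on the same plate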); settings: HUVEC TNFalpha-induced E-selectin immunofluorescence imaging, at 2 µM; inhibition: stronger effect = higher value; nuclei count: measured here: cell number, toxicity
# [4] = molecular target: Voltage-gated potassium channel subunit beta-2 (Rattus norvegicus) (UniProt P62483); assay: KvBeta enzyme negative modulators, primary screen, biochemical, NADPH fluorescence (AID 622); settings: recombinant KvBeta, 4-cyanobenzaldehyde reduction, at 10 µM, stronger effect = higher value;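 note: slope of raw intensity against log time taken from 70 to 1610 s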
# Voltage-gated potassium channel subunit beta-2 (Rattus norvegicus), sequence (P62483 whole entry, looked up): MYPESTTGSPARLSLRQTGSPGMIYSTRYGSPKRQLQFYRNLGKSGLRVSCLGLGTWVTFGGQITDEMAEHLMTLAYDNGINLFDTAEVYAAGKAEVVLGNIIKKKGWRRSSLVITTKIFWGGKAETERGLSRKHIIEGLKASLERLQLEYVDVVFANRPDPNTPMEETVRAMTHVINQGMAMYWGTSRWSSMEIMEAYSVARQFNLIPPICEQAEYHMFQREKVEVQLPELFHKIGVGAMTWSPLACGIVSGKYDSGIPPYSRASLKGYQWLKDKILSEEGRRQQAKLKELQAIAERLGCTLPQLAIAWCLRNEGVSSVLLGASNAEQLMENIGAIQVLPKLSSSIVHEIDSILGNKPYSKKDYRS
# [5] = molecular target: Voltage-gated potassium channel subunit beta-2 (Rattus norvegicus) (UniProt P62483); assay: KvBeta positive modulators, primary screen, biochemical, NADPH fluorescence (AID 623;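 active = NADPH fluorescence slope more negative than the mean of all samples by about 3 SD, 99.7% confidence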;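 note: fluorescence intensity change per second fitted from 20 to 320 s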); settings: Recombinant KvBeta, NADPH fluorescence decrease slope, 10 min; at 10 µM; stronger effect = lower value
# [6] = molecular target: Alpha-2C adrenergic receptor (Homo sapiens) (UniProt P18825); assay: modulators of alpha2C/GIRK thallium flux, primary screen, cell-based, HEK293 alpha2C/GIRK1/2 (AID 624;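 active = fluorescence slope after compound addition differing from the mean of all screened samples at 99.7% confidence, in either direction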;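 note: slope of fluorescence ratio to pre-addition baseline per second over 15 to 24 s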); settings: thallium flux BTC fluorescence, at 10 µM, actives lie on both sides
# Alpha-2C adrenergic receptor (Homo sapiens), sequence (P18825 whole entry, looked up): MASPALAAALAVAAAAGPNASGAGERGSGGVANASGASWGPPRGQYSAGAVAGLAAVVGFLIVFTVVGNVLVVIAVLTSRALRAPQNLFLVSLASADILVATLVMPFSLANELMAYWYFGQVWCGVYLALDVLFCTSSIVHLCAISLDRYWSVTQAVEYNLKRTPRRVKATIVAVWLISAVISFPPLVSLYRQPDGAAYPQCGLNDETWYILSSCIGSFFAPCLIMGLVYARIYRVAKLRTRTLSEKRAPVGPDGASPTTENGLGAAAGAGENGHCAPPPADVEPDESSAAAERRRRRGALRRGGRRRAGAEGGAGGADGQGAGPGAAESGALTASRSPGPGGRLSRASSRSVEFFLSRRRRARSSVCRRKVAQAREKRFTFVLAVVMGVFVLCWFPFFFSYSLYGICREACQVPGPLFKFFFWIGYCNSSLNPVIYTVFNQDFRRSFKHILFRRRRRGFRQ
# [7] = inhibitors of Sendai virus-induced IRF3 signaling, primary screen, TLR/RLR signaling modifier project, cell-based, Sendai virus stimulus, luciferase, 10K MLSCN set (AID 602276;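 active = inhibition at or above 50% at 10 µM; inactive = inhibition below 50%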;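 note: firefly luciferase from ISG56 promoter only with Renilla not read in this screen; 0% = Sendai virus plus DMSO and 100% = medium plus DMSO without virus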); settings: HEK293 RL24 IRF3 luciferase reporter, at 10 µM, stronger effect = higher value
# [8] = inhibitors of poly I:C-induced TLR3 signaling, primary screen, cell-based, poly I:C stimulus, luciferase, 10K MLSCN set (AID 602277;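 active = inhibition of the reporter signal at or above 50%; inactive = inhibition below 50%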); settings: HEK293-TLR3 RL24 IRF3 luciferase reporter, at 10 µM, stronger effect = higher value
SMILES,cell count [1],inhibition [1],inhibition of aggregation [2],nuclei count [2] [%],inhibition [3],nuclei count [3] [%],fluorescence slope [4],NADPH fluorescence slope [5],slope [6],inhibition [7],inhibition [8]
COc1ccc(CNc2nc3nc(C)c(Cl)c(C)n3n2)cc1OC,684,-23.3% (inactive),-2.8% (inactive),110,-4.1% (inactive),105,-0.331 (inactive),-6e-05 (inactive),0.00515 (inactive),3.08% (inactive),-10.6% (inactive)
CCOC(=O)C1CCN(c2c(Nc3ccc4c(c3)OCCO4)c(=O)c2=O)CC1,789,4.6% (inactive),0.6% (inactive),106,-129% (inactive),125,-0.622 (inactive),2.4e-05 (inactive),0.0056 (inactive),44% (inactive),27.5% (inactive)
CCOC(=O)C1C2C=CC3(CN(c4cccc(Cl)c4)C(=O)C13)O2 (stereo not drawn),656,-0.3% (inactive),8.1% (inactive),105,-11.3% (inactive),110,-0.398 (inactive),9e-06 (inactive),0.0053 (inactive),13.2% (inactive),44.5% (inactive)
Cc1ccc(-c2nc(CS(=O)CC(=O)NCCN(CC(C)C)CC(C)C)c(C)o2)cc1 (stereo not drawn),716,-7.2% (inactive),21.6% (inactive),134,-18% (inactive),112,-0.538 (inactive),-2.2e-05 (inactive),0.00425 (inactive),21.1% (inactive),30.9% (inactive)
O=C(CSc1nc(-c2ccccc2)cs1)NCc1ccco1,200,-1.3% (inactive),0.4% (inactive),54.4,-32.4% (inactive),106,-0.511 (inactive),-3.4e-05 (inactive),0.00584 (inactive),-27.5% (inactive),-55.9% (inactive)
Cc1nn(C(=O)c2ccoc2C)c(N)c1-c1ccccc1,764,-1.1% (inactive),-13.8% (inactive),132,-25.3% (inactive),116,-0.534 (inactive),-4.2e-05 (inactive),0.007 (inactive),-27.9% (inactive),-123% (inactive)
CS(=O)(=O)N1CCCC(C(=O)NCc2ccccc2Cl)C1 (stereo not drawn),636,-10.2% (inactive),20.1% (inactive),77.4,-124% (inactive),97.8,-0.59 (inactive),-1.1e-05 (inactive),0.00562 (inactive),3.11% (inactive),8.19% (inactive)
COc1ccc(CCNC(=O)C2CC(=O)N(c3ccccc3)C2)cc1OC (stereo not drawn),336,-2.5% (inactive),-5.4% (inactive),102,22.4% (inactive),109,-0.452 (inactive),8.4e-07 (inactive),0.00653 (inactive),16.9% (inactive),25.7% (inactive)
CC1(C)NC(=O)N(CC(O)CN2CCCC2)C1=O (stereo not drawn),317,-4.8% (inactive),4.1% (inactive),85.6,-48.6% (inactive),72.8,-0.543 (inactive),4.5e-05 (inactive),0.00702 (inactive),6.37% (inactive),-4.68% (inactive)
CC(C)CSc1nc2ccccc2n1CC(N)=O,314,3% (inactive),-6.3% (inactive),109,33.6% (inactive),107,-0.362 (inactive),-4.7e-05 (inactive),0.00549 (inactive),13.3% (inactive),15.2% (inactive)
CS(=O)(=O)N(Cc1ccccc1)c1ccc(C(=O)N2CCOCC2)cc1,297,11.6% (inactive),23% (inactive),91.2,41.9% (inactive),96.9,-0.516 (inactive),-1.2e-05 (inactive),0.00702 (inactive),-11.4% (inactive),0.146% (inactive)
O=C(c1cc2ccccc2oc1=O)N1CCN(c2ccc(N3CCOCC3)nn2)CC1,490,-6.9% (inactive),0.1% (inactive),104,-13.6% (inactive),110,-0.603 (inactive),-1.8e-05 (inactive),0.00513 (inactive),-9.88% (inactive),18.4% (inactive)
NC(=O)COC(=O)c1ccc(S(=O)(=O)N2CCCCCC2)cc1,449,-7.8% (inactive),6.3% (inactive),104,-17.6% (inactive),116,-0.348 (inactive),-6.2e-05 (inactive),0.00701 (inactive),11% (inactive),14% (inactive)
CC(=O)Nc1cccc(Oc2nc(C)cc(C)c2C#N)c1,950,4% (inactive),0.6% (inactive),111,-87% (inactive),124,-0.553 (inactive),-1.7e-05 (inactive),0.00763 (inactive),2.68% (inactive),22.3% (inactive)
CCOc1ccc(OCC)c(NC(=O)CCCN2C(=O)c3cccnc3C2=O)c1,408,5.3% (inactive),15.7% (inactive),93.7,42.2% (inactive),102,-0.583 (inactive),-3.8e-05 (inactive),0.00505 (inactive),-17.2% (inactive),-8.59% (inactive)
CCCC(=O)Nc1c2c(nn1-c1ccc(OC)cc1)CS(=O)C2 (stereo not drawn),472,4.2% (inactive),-25.4% (inactive),117,-70.5% (inactive),100,-0.476 (inactive),-3.3e-05 (inactive),0.00523 (inactive),10.8% (inactive),22.2% (inactive)
CCOc1cc(S(=O)(=O)Nc2ccccn2)ccc1F,382,4.8% (inactive),0.1% (inactive),107,29.7% (inactive),99.7,-0.62 (inactive),4.6e-06 (inactive),0.0046 (inactive),5.64% (inactive),-11.5% (inactive)
COc1ccc(C2=NOC(C(=O)Nc3cc(Br)ccc3O)C2)cc1OC (stereo not drawn),672,-12.2% (inactive),-2.8% (inactive),102,-73.1% (inactive),106,-0.459 (inactive),-3.2e-05 (inactive),0.00665 (inactive),9.82% (inactive),34.8% (inactive)
COc1ccc(NC(=O)CSc2nnc(-c3ccccc3C)n2C)cc1,661,1.6% (inactive),3.2% (inactive),121,81.4% (active),111,-0.422 (inactive),-3.9e-05 (inactive),0.0036 (inactive),5.44% (inactive),28.1% (inactive)
CCOc1ccc(C2C=C(c3ccc(F)cc3)Nc3ncnn32)cc1 (stereo not drawn),548,11.5% (inactive),-15.6% (inactive),74.5,-113% (inactive),125,-0.0654 (active),-6.9e-06 (inactive),0.00554 (inactive),6.86% (inactive),12.6% (inactive)
O=C(c1cnc2n(c1=O)CCS2)N1CCc2ccccc21,529,9.1% (inactive),-15.5% (inactive),114,-39.6% (inactive),114,-0.51 (inactive),4.8e-06 (inactive),0.00669 (inactive),14.9% (inactive),27% (inactive)
CCOC(=O)Nc1ccc2c(c1)N(C(=O)OCCN(C)C)c1ccccc1CC2,425,-7.7% (inactive),25.6% (inactive),57.1,-16.3% (inactive),75.4,-0.563 (inactive),-2.3e-05 (inactive),0.00722 (inactive),6.83% (inactive),30.5% (inactive)
O=C(c1ccco1)N1CCN(C(=O)C2CC(c3ccc(F)cc3)=NO2)CC1 (stereo not drawn),448,-12.3% (inactive),-13.2% (inactive),106,-12.7% (inactive),112,-0.622 (inactive),2.2e-07 (inactive),0.00657 (inactive),7.52% (inactive),13.1% (inactive)
O=C(CCNS(=O)(=O)c1ccc(Cl)cc1)NCc1ccccn1,609,-21.1% (inactive),5.7% (inactive),78.6,0.3% (inactive),101,-0.318 (inactive),8.2e-06 (inactive),0.00312 (inactive),17.1% (inactive),21.6% (inactive)
O=C(O)C1CCCN(S(=O)(=O)c2ccc(Cl)s2)C1 (stereo not drawn),609,-7.1% (inactive),13.3% (inactive),88.8,-43.3% (inactive),116,-0.558 (inactive),-2.9e-05 (inactive),0.00655 (inactive),10.1% (inactive),33.8% (inactive)
COc1cc(OC)cc(-c2nnc(SCC(=O)Nc3cc(C)on3)o2)c1,230,0.6% (inactive),32.6% (inactive),77.5,-264% (inactive),111,-0.347 (inactive),-2.3e-05 (inactive),0.00422 (inactive),7.23% (inactive),31.7% (inactive)
CC(=O)c1cccc(-n2nnnc2SCC(=O)N2CCCC2)c1,720,-3.5% (inactive),-2.4% (inactive),119,-56% (inactive),106,-0.401 (inactive),-4.2e-05 (inactive),0.00357 (inactive),4.48% (inactive),14.5% (inactive)
CCSc1nncn1/N=C/c1ccc(OC)c(OC)c1,403,-9.6% (inactive),32.4% (inactive),89.8,39.9% (inactive),82.5,-0.319 (inactive),2e-05 (inactive),0.00581 (inactive),-8.45% (inactive),-5.17% (inactive)
